# eIF4E-4G inh – eIF4E/eIF4G interaction inhibition in translation initiation | P63073+Q04637 | inhibition, % at 21.7 µM | AID 782 | actives 0.37% (n = 220,000) | TR-FRET eIF4E-eIF4GI(517-606) binding, 2 h;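 active means inhibition above about 30%, limit read from the data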;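 further: 0% = full FRET control wells and 100% = background wells lacking eIF4GI fragment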
# eIF4H FP inh – inhibitors of RNA binding by human eIF4H; Q15056; eIF4H fluorescence polarization binding assay; inhibition, % at 35 µM; actives 0.94% (n = 290,000);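 further: calls also rest on retests at 20 µM and on dose response follow-up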
# MLLE-PAM2 inh – inhibitors of microRNA-mediated deadenylation, human PABP1 MLLE binding | GST-MLLE / FITC-PAM2 fluorescence polarization | inhibition, % at 20 µM | actives 0.36% (n = 360,000) | AID 588489; in the data active means inhibition above about 35%, passing the limit was not always enough;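 further: plate controls were DMSO wells with GST-MLLE for no effect and wells lacking GST-MLLE protein for full effect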
# EBV gp42 inh – EBV gp42 inhibition. Q1HVG2. Fluorescence polarization binding assay, mP read-out. inhibition, % (tested at 21.74 µM). actives 0.42% (n = 220,000). AID 1085; in the data active means inhibition above about 50%
# PABP FP inh – PABP-poly(A) binding inhibition; P11940; PABP-poly(A) RNA binding, fluorescence polarization; calls only at 35 µM; actives 1% (n = 290,000); AID 2014;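 further: calls also rest on retests at 20 µM and on dose response follow-up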
# Starred values were filed as active, the others as inactive; i = inactive; ? = inconclusive; · = no result given; + = active, no number; [ ] = another dose, or the depositor's remark. This is a sample that favours compounds with a hit; in the whole collection about 1.7% have one here. Unless noted, how the calls were made is not given here.
SMILES,eIF4E-4G inh,eIF4H FP inh,MLLE-PAM2 inh,EBV gp42 inh,PABP FP inh
COC(=O)c1c(C)[nH]c(O)c1C=Nc1ccc(Oc2ccccc2)cc1,-1,?,-84,-7,i
CCOC(=O)c1c(-c2ccccc2)csc1NC(=O)/C(C#N)=C/c1ccc(OC)c(OC)c1,1,34,-25,-29,i
O=C1Cc2cccc(=O)c(O)c2C(=O)O1,·,·,9,·,·
COc1ccccc1OCCC(=O)O,1,+,-4,6,+
COC/C=C/C1=CC2=CC(=O)C(C)(OC(=O)c3cnc4ccccc4n3)C(=O)C2=CN1CC1CC1 (configuration not stated),·,·,9,·,·
Cc1ccc2nc(/C(C#N)=C/c3ccc(-c4ccccc4C(=O)O)o3)[nH]c2c1,·,?,-126,·,?
COc1ccc(CCNC(=O)CCc2ccc(S(=O)(=O)NCC(C)C)cc2)cc1OC,0,-2,-4,5,i
Cc1ccc(-n2nc(-c3ccco3)cc2C(=O)O)cc1,20,94*,14,-12,+
O=C(/C=C/c1cn(CC(O)CN2CCOCC2)c2ccccc12)c1cccs1 (configuration not stated),3,98,·,-83,+
CCCCN1C2=C(C(=O)CCC2)C(c2ccc(Cl)c(Cl)c2)C2=C1c1ccccc1C2=O (configuration not stated),2,90*,38,7,+
CN1CCc2c(sc3nc(SCC(N)=O)n(-c4ccccc4)c(=O)c23)C1,-1,122*,-41,-30,+
C[C@@H]1[C@@H](Sc2ccccc2)CC(=O)O[C@@H]1c1ccc(-c2ccccc2)cc1,·,·,44*,·,·
c1coc(-c2nc3ccccc3nc2-c2ccco2)c1,·,102*,32,0,+
O=Cc1cccn1-c1cccc([N+](=O)[O-])c1,-4,4,4,-10,i
CCN(CC(=O)Nc1c(F)cccc1F)C(=O)C1CC(=O)N(c2ccccc2OC)C1 (configuration not stated),·,10,-3,·,+
CC(c1nc2ccccc2c(=O)[nH]1)N(C)c1ccc2ccccc2c1 (configuration not stated),10,17,42*,6,i
O=C(CSc1ncccn1)NC(=O)NCc1ccco1,-3,34,-109,-18,i
CC(C)C(NC(=O)C12CC3CC(CC(C3)C1)C2)C(=O)NC1=NCCS1 (configuration not stated),40*,2,·,-7,i
CCCCCCCCCC(=O)O,·,·,-2,·,·
N#C/C(=C\c1ccc(-c2ccccc2C(=O)O)o1)c1nc2ccccc2[nH]1,·,79,-126,·,+
CC(OC(=O)c1ccc(NC(=O)CC#N)cc1)C(=O)Nc1ccc(Oc2ccccc2)cc1 (configuration not stated),·,54*,-27,·,i
O=C1NC(=Nc2ccc(O)cc2)S/C1=C\C=C\c1ccco1,6,83*,-40,-4,+
CCOc1ccc(Nc2cc(Nc3ccccc3OCC)nc(C=C(C#N)C#N)n2)cc1,-1,-4,-6,-12,+
CCCn1c(Nc2ccccc2C)nc2ccccc21,2,-6,-6,20,i
C=CCSc1nnc(NC(=O)c2cn(CC)c3nc(C)ccc3c2=O)s1,-3,49,-100,-18,+
SMILES,eIF4E-4G inh,eIF4H FP inh,MLLE-PAM2 inh,EBV gp42 inh,PABP FP inh
Cc1ccc(/C=C/C(=O)Nc2nn[nH]n2)o1,3,38,36*,-5,i
O=[N+]([O-])c1ccc2[nH]c(O)c(N=NC(=S)NCC3CCCO3)c2c1 (configuration not stated),4,11,17,-14,i
CCOc1ccc2[nH]c(=O)c(CN(CC3COCCO3)C(=O)C3CC3)cc2c1 (configuration not stated),1,-9,12,51*,i
CC(C)C(C(=O)NCC1CCCO1)N(CC1CCCO1)C(=O)CNS(=O)(=O)c1ccccc1 (configuration not stated),·,-11,-4,·,i
O=C(O)CCCCCN1C(=O)/C(=C\c2cn(-c3ccccc3)nc2-c2cccs2)SC1=S,45*,58,-21,6,i
CSc1cccc(NC(=O)Nc2nc3c(C)cccc3s2)c1,-2,6,-6,-8,i
CC(NC(=O)Cn1cccc1)c1ccccc1 (configuration not stated),·,90,9,·,i
CC1=CC(=C(C#N)c2nc3ccccc3s2)C=C(C)N1CC1CCCO1 (configuration not stated),1,?,10,155*,i
COc1ccccc1OCC(=O)Nc1nnc(-c2ccco2)s1,0,96*,10,-23,+
Cc1ccc(-c2nnnn2-c2ccccc2C(=O)O)cc1,·,·,9,·,·
c1ccc(-c2ccnc3nc(N4CCN(c5ccccc5)CC4)nn23)cc1,7,32,2,72*,i
O=C(NC(=O)N1CCN(c2ccc([N+](=O)[O-])cn2)CC1)c1c(Cl)cccc1Cl,-3,-3,·,-14,i
O=C(NC1(C(F)(F)F)NC(=O)N(Cc2ccco2)C1=O)c1cccnc1 (configuration not stated),10,7,11,-10,i
Cc1ccc(Nc2nc(C)cs2)cc1,-3,0,-57,-10,i
Cc1cc[n+](-c2[nH]c(=O)sc2/C=N/N=C(\[O-])c2ccccc2)cc1,6,73,39*,24,+
Cc1cccc2cc(=O)[nH]c(C)c12,-5,0,-86,-34,+
O=C(Cc1ccc(F)cc1)c1ccc(O)cc1O,0,75*,21,18,+
CC(=O)Nc1ccc(NC(=O)CC2SC(=O)N(CC(=O)c3ccccc3)C2=O)cc1 (configuration not stated),·,-17,25,·,i
CCCCN1C(=O)c2ccc(C(=O)NCCN3C(=O)S/C(=C\c4cccnc4)C3=O)cc2C1=O,4,10,-6,-20,i
Cc1c(NC(=O)c2cc(CC(C)C)on2)c(=O)n(-c2ccccc2)n1C,34*[fluorescence artefact?],-15,2,-17,i
CCOC(=O)c1c(NC(=O)C(Sc2ccccc2)c2ccccc2)sc(C(N)=O)c1C (configuration not stated),-24,-10,19,-11,i
Cc1c(Cl)cccc1NC(=S)NNc1ncc(C(F)(F)F)cc1Cl,5,12,36*,1,i
c1ccc2c(c1)CCCN2Cc1nnnn1CC1CCCO1 (configuration not stated),6,?,106,71*,?
COc1ccc(C(=O)NC(=S)Nc2ccc(CN3CCOCC3)cc2)cc1,-4,-4,20,-5,i
CC(C)CC(OC(=O)c1nsc(Cl)c1Cl)C(=O)NCC1CCCO1 (configuration not stated),·,6,2,·,i
COC(=O)c1cc(NS(=O)(=O)c2ccc(C(C)C)cc2)ccc1N1CCOCC1,4,17,15,-15,i
CC[n+]1c(/C=C/c2ccc(OC)c(OC)c2)ccc2ccccc21,·,1,-141,·,+
O=C(O)c1nn(Cc2csc(-c3ccccc3)n2)c(=O)c2ccccc12,·,-4,-9,·,i
